{
  "source": "PubChem BioAssay AID2685",
  "about": "(National Center for Advancing Translational Sciences (NCATS), 2010)",
  "note": "Among all 320,000 compounds or so, about 2,100 (0.66%) were called active. Inconclusive results (about 53%) are left out. The sample holds actives, similar compounds and a random draw of the others, so the mix is not that of the screen. The call rests on the fitted dose curve; in most records, active means well fitted inhibition curve with a large enough effect in the signal ratio, with a control signal flat (not every such curve was filed as active); inconclusive means small, poorly fitted or top-dose-only effect, or effect the other way, or a change in a side signal; inactive means flat fitted curve, though single readings scatter; the % refers to the signal ratio. Potency means the concentration at half of the fitted maximal effect.",
  "data": [
    {"assay": "qHTS Assay for Lipid Storage Modulators in Drosophila S3 Cells;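 on cell number change: cells counted by Cell Tracker Red CMTPX staining in the red channel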; on lipid storage change, negative = inhibition: on the % scale 0 is the no-effect control and ±100 the full control effect", "details": "BODIPY lipid droplet fluorescence, 18-24 h, cells fed with added oleic acid; cell number change: measured here: cell count max response; series mostly up to 46.1 µM", "in_short": "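Laser-scanning cytometry quantifies lipid droplet accumulation (500–530 nm total intensity; droplet/cell object ratio) in oleic acid-fed (400 uM added) Drosophila S3 cells treated with a concentration series. 20 uM Triacsin C defined 100% inhibition.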", "units": {"cell number change": "%"}, "values": [
      {"smiles": "COc1cc(C)c(Cl)cc1S(=O)(=O)NCc1ccncc1", "Potency": "inactive", "cell number change": -7.29},
      {"smiles": "COc1nn(-c2ccccc2)c(=O)c(Cl)c1Cl", "Potency": "11.6 µM (active)", "cell number change": -20},
      {"smiles": "CN(CCOc1ccc(F)cc1)Cc1ccccc1", "Potency": "inactive", "cell number change": 11.7},
      {"smiles": "Cc1cccc(N2CCN(C(=O)CC(NC(=O)c3ccccc3Cl)c3ccccc3)CC2)c1C", "note": "(stereo not drawn)", "Potency": "10.3 µM (active)", "cell number change": -1.65},
      {"smiles": "COc1ccc(CCNC(=O)C2CC(c3ccccc3[N+](=O)[O-])=NO2)cc1", "note": "(stereo not drawn)", "Potency": "inactive", "cell number change": 17.6},
      {"smiles": "Nc1cccnc1Sc1cccc(Cl)c1", "Potency": "inactive", "cell number change": -17.5},
      {"smiles": "COC(=O)CN(n1cnnc1)S(=O)(=O)c1ccccc1Cl", "Potency": "inactive", "cell number change": -1.98},
      {"smiles": "O=C(CC1C(=O)NCCN1Cc1ccccc1)NC1CCCCCC1", "note": "(stereo not drawn)", "Potency": "inactive", "cell number change": 13.2},
      {"smiles": "COc1ccc(C(C)=O)cc1COC(=O)c1cnc(C)cn1", "Potency": "inactive", "cell number change": 5.96},
      {"smiles": "CC(C)c1ccc(/C=N/NC(=O)CC(=O)NC2CCCCC2)cc1", "Potency": "inactive", "cell number change": 0.119},
      {"smiles": "CCOC(=O)COc1ccc(Br)cc1/C=C/c1[nH]c(=O)[nH]c(=O)c1[N+](=O)[O-]", "Potency": "inactive", "cell number change": -18.1},
      {"smiles": "COc1ccc(S(=O)(=O)N2CCN(CC(=O)c3[nH]c(C)c(C(C)=O)c3C)CC2)cc1OC", "Potency": "inactive", "cell number change": 3.31},
      {"smiles": "O=C(N/N=C/c1cccnc1)c1ccc(NC(=O)c2ccc(Cl)cc2)cc1", "Potency": "0.13 µM (active)", "cell number change": 0.451},
      {"smiles": "CCCN1CCN(CCCNC(=O)c2ccc3nc(N4CCC(C)CC4)sc3c2)CC1", "Potency": "inactive", "cell number change": -11.1},
      {"smiles": "COc1ccc2nc(NC(=O)CCN3C(=S)NC(C)(C)CC3C)sc2c1", "note": "(stereo not drawn)", "Potency": "inactive"},
      {"smiles": "O=C(c1ccc(NS(=O)(=O)c2cccc([N+](=O)[O-])c2)cc1)N1CCCCCC1", "Potency": "inactive", "cell number change": -11.1},
      {"smiles": "COc1cccc(N2CCN(c3ccc4nnc(CCC(=O)Nc5cccc(C(C)=O)c5)n4n3)CC2)c1", "Potency": "inactive", "cell number change": -9.88},
      {"smiles": "C=CCn1c(SCc2ccc(C(=O)NCCO)cc2)nc2sc(C)c(C)c2c1=O", "Potency": "inactive", "cell number change": 22.5},
      {"smiles": "Cc1ccc(Cc2cnc(NC(=O)C3CCCO3)s2)cc1", "note": "(stereo not drawn)", "Potency": "2.06 µM (active)", "cell number change": 15.9},
      {"smiles": "O=C(c1ccc([N+](=O)[O-])cc1)N1CCN(Cc2ccccc2)CC1", "Potency": "inactive", "cell number change": 11.4},
      {"smiles": "Cc1ccc(C(=O)Nc2nc(-c3ccccn3)cs2)s1", "Potency": "2.06 µM (active)", "cell number change": -8.64},
      {"smiles": "O=C(Nc1cccnc1)c1ccc([N+](=O)[O-])o1", "Potency": "inactive"},
      {"smiles": "CCOc1ccc(N(CC(=O)N2CCCCCC2)S(C)(=O)=O)cc1", "Potency": "inactive"},
      {"smiles": "COc1ccc(C(=O)OCc2cc(C)ccc2C)cc1S(=O)(=O)N1CCCC1", "Potency": "0.082 µM (active)", "cell number change": -10.2},
      {"smiles": "Cc1ccc(C)c(S(=O)(=O)NCc2ccc(C(=O)N3CC(C)OC(C)C3)cc2)c1", "note": "(stereo not drawn)", "Potency": "inactive", "cell number change": -9.56},
      {"smiles": "COC(=O)N1[C@H](Cc2ccccc2)C=C[C@]1(C)C(=O)NCc1ccccn1", "Potency": "inactive", "cell number change": 11.5},
      {"smiles": "CCOC(=O)c1c(C)nc(-c2ccccc2)nc1N", "Potency": "inactive", "cell number change": 1.72},
      {"smiles": "O=C(Nc1ccc(CN2CCOCC2)cc1)c1ccc(-c2cccc([N+](=O)[O-])c2)o1", "Potency": "8.2 µM (active)", "cell number change": -29.5},
      {"smiles": "CCN(Cc1ccccc1)C(=O)CS(=O)(=O)c1ccccc1", "Potency": "inactive", "cell number change": 0.704},
      {"smiles": "CCc1cc(=O)oc2c(C)c(OC(C)C(=O)N3CCC[C@@H]3C(=O)O)ccc12", "note": "(stereo partly drawn)", "Potency": "inactive", "cell number change": 15.4},
      {"smiles": "Cc1cccc(CSCCNC(=O)CSCc2ccc([N+](=O)[O-])cc2)c1", "Potency": "14.6 µM (active)", "cell number change": -21.3},
      {"smiles": "Cc1ccc(C(c2sc3ncnn3c2O)N2CC(C)CC(C)C2)cc1", "note": "(stereo not drawn)", "Potency": "inactive", "cell number change": -0.62},
      {"smiles": "COc1ccc(CNC(=O)CSc2nccn(-c3ccc(F)c(F)c3)c2=O)cc1", "cell number change": 17.2, "lipid storage change, negative = inhibition": "-25.5% [at 0.0737 µM] (inactive)"},
      {"smiles": "COCC(=O)Nc1cc(=O)n(C)c(=O)n1C", "Potency": "inactive"},
      {"smiles": "CS(=O)(=O)c1ccc(S(=O)CC(=O)OCc2ccccc2)c([N+](=O)[O-])c1", "note": "(stereo not drawn)", "Potency": "29.1 µM (active)", "cell number change": -65.2},
      {"smiles": "CCN1C(=O)c2cccc3c(Cl)ccc1c23", "Potency": "inactive", "cell number change": -17.2},
      {"smiles": "COc1ccc(CCNC(=O)CN(C)S(=O)(=O)c2cccc3nsnc23)cc1OC", "Potency": "inactive", "cell number change": 0.234},
      {"smiles": "O=C(c1ccccc1Br)N1CCCC(c2nc(-c3cccs3)no2)C1", "note": "(stereo not drawn)", "Potency": "inactive"},
      {"smiles": "COc1cccc(NC(=O)CN2C(=O)NC(C)(CCC(C)C)C2=O)c1", "note": "(stereo not drawn)", "Potency": "inactive", "cell number change": 17.1},
      {"smiles": "COc1ccc(OC)c(NC(=O)NCCc2cccc(Cl)c2)c1", "Potency": "inactive", "cell number change": 4.18},
      {"smiles": "Cc1ccc(C23CC4CC(CC(C(=O)OCC(=O)N(C)C)(C4)C2)C3)cc1", "Potency": "inactive", "cell number change": 4.17},
      {"smiles": "CC(NC(=O)C1CCCN1S(=O)(=O)c1ccccc1)c1ccccc1", "note": "(stereo not drawn)", "Potency": "inactive", "cell number change": 4.49},
      {"smiles": "COc1ccc(OCCC(=O)OCC(=O)Nc2ccc(S(=O)(=O)N3CCOCC3)cc2)cc1", "Potency": "inactive", "cell number change": -18.9},
      {"smiles": "CC1(C)Cc2c(sc(NC(=O)C(=O)NCC3CCCO3)c2C(N)=O)CO1", "note": "(stereo not drawn)", "Potency": "inactive", "cell number change": -4.25}
    ]}
  ]
}
